In PubChem BioAssay (Tox21):
Where “and” joins values, the source holds several entries; their conditions need not be identical. Identical values can stand only once. Results filed as inconclusive are left out. Calls of active or inactive are those of the source. Unless noted, calls follow the shape of the dose curve; as a rule, active = well fitted curve in the direction sought with a large enough effect in the repeat runs; inconclusive = weak or mixed curves; inactive = no such curve, though single readings can be large; an effect the other way counts as inactive or inconclusive.

Experiments:
[1] = A CellTox Green Cytotoxicity Assay to monitor cytotoxicity in HEK293 cells - 32 hour (AID 1224881); also: nearly all actives have a fitted effect of over 40% in size; also: potency is read from the fitted curve at half-maximal effect
Outline: (§1)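 Each value comes from one timepoint of a single continuous run in which HEK293 cells with CellTox Green were exposed to compound for up to 40 h at 37 C, dye fluorescence rising with cell death.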

[2] = A CellTox Green Cytotoxicity Assay to monitor cytotoxicity in HepG2 cells - 0 hour (AID 1224882); also: nearly all actives have a fitted effect of over 35% in size; also: potency is read from the fitted curve at half-maximal effect
Outline: (§2)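 Continuous culture of HepG2 cells with a membrane-impermeant DNA dye; rising fluorescence marks dead cells. Compound exposure lasted up to 40 h at 37 C, with reads every 8 h from 0 h.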

[3] = A CellTox Green Cytotoxicity Assay to monitor cytotoxicity in HepG2 cells - 32 hour (AID 1224883); also: nearly all actives have a fitted effect of over 50% in size; also: potency is read from the fitted curve at half-maximal effect
Outline: as §2

[4] = A CellTox Green Cytotoxicity Assay to monitor cytotoxicity in HEK293 cells - 8 hour (AID 1224884); also: nearly all actives have a fitted effect of over 35% in size; also: potency is read from the fitted curve at half-maximal effect
Outline: as §1

[5] = qHTS RealTime-Glo MT Cell Viability Assay in HEK293 cells - 8 hour (AID 1224887); also: nearly all actives have a fitted effect of over 50% in size; also: potency is read from the fitted curve at half-maximal effect; as to activity change, negative = cytotoxicity: top concentration of the series differs between compounds
Outline: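 qHTS format; HEK293 cells with NanoLuc/prosubstrate reagent, 37 C/5% CO2 for 5 h pre-dosing; compounds 23 nL in DMSO; luminescence at each time point reflects viable cells.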

[6] = A CellTox Green Cytotoxicity Assay to monitor cytotoxicity in HEK293 cells - 16 hour (AID 1224888); also: nearly all actives have a fitted effect of over 35% in size; also: potency is read from the fitted curve at half-maximal effect
Outline: as §1

[7] = qHTS RealTime-Glo MT Cell Viability Assay in HepG2 cells - 0 hour (AID 1224889); also: nearly all actives have a fitted effect of over 50% in size; also: potency is read from the fitted curve at half-maximal effect
Outline: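 HepG2 cells were seeded at 600 cells/well together with NanoLuc luciferase and a cell-permeant prosubstrate, preincubated 5 h at 37 C/5% CO2, then pin-dosed with compounds in DMSO. Nonlytic luminescence from viable cells was read at each time point.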

[8] = qHTS assay to identify small molecule antagonists of the estrogen receptor alpha (ER-alpha) signaling pathway using the BG1 cell line in the presence of 0.1 nM 17-beta-estradiol - cell viability counter screen (AID 1259241); also: nearly all actives have a fitted effect of over 40% in size; also: potency is read from the fitted curve at half-maximal effect
Outline: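 VM7Luc4E2, 4,000 cells/well, phenol red-free medium + 10% charcoal-stripped FBS; 24 hr plating; cpd + 0.1 nM E2 final, 22 hr 37C/5% CO2; CellTiter-Fluor 30 min, fluorescence.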

[9] = qHTS assay to identify small molecule antagonists of the androgen receptor (AR) signaling pathway using the MDA cell line in the presence of 0.5 nM R1881 - cell viability counter screen (AID 1259242); also: nearly all actives have a fitted effect of over 45% in size; also: potency is read from the fitted curve at half-maximal effect
Outline: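 Fluorescence from CellTiter-Fluor, which reports protease activity of live cells, was read 30 min after reagent addition to MDA-kb2 cells that had been incubated 16 hr with compound and 0.5 nM R1881.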

[10] = target: Estrogen receptor (Homo sapiens) (UniProt P03372); assay: qHTS assay to identify small molecule antagonists of the estrogen receptor alpha (ER-alpha) signaling pathway using the BG1 cell line in the presence of 0.1 nM 17-beta-estradiol (AID 1259244); also: nearly all actives have a fitted effect of over 50% in size; also: potency is read from the fitted curve at half-maximal effect
Outline: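 Quantitative high-throughput screen in VM7Luc4E2 cells: compound plus 0.1 nM E2 (final), 22 h, 37C, 5% CO2; ONE-Glo added, 30 min room temperature, luminescence measured.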

[11] = qHTS assay to identify small molecule HDAC inhibitors - cell viability counter screen (AID 1259365)
Outline: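 Luminescence from CellTiter-Glo, developed 30min at room temperature, reports viability of wild-type HCT-116 cells treated 2hr with compounds at 37 C and 5% CO2 after overnight plating.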

[12] = qHTS assay to identify small molecule agonists of the sonic hedgehog signaling (Shh) pathway - cell viability counter screen (AID 1259366); also: nearly all actives have a fitted effect of over 50% in size; also: potency is read from the fitted curve at half-maximal effect
Outline: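 Cytotoxicity counter screen run in the same wells as the Shh reporter assay. NIH/3T3 cells carrying a Gli1 response element–driven luciferase were treated with DMSO-dissolved compounds for 24hr, and live-cell protease activity was measured with CellTiter-Fluor.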

[13] = qHTS assay to identify small molecule antagonists of the sonic hedgehog signaling (Shh) pathway - cell viability counter screen (AID 1259367); also: nearly all actives have a fitted effect of over 55% in size; also: potency is read from the fitted curve at half-maximal effect
Outline: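 NIH/3T3-derived Gli1-Luc reporter cells (2,000 per well) rested 4 hr at 37 C, then received DMSO compounds plus conditioned medium. After 23 hr of treatment, CellTiter-Fluor was added for 1 hr at 37C and fluorescence read.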

[14] = qHTS assay to identify small molecule agonists of the sonic hedgehog signaling (Shh) pathway (AID 1259368; calls by dose curve;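 also: NIH/3T3-derived 3T3Gli1-Luc cells carrying a stable Gli1-driven firefly luciferase reporter; series mostly up to about 92 µM; nearly all actives have a fitted effect of over 15% in size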)
Outline: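 Luminescent signal was taken as a measure of Gli1-controlled luciferase expression in stably transfected NIH/3T3-derived cells that had been treated for 24 hr with compounds delivered in DMSO.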

[15] = qHTS RealTime-Glo MT Cell Viability Assay in HEK293 cells - 24 hour (AID 1224886); also: nearly all actives have a fitted effect of over 50% in size; also: potency is read from the fitted curve at half-maximal effect; as to activity change, negative = cytotoxicity: top concentration of the series differs between compounds
Outline: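 HEK293 cells were seeded at 600 cells/well together with NanoLuc luciferase and cell-permeant prosubstrate, preincubated 5 h at 37 C/5% CO2, then given compound in DMSO by pintool. Luminescence from viable-cell prosubstrate reduction was read repeatedly over 40 h.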

[16] = A CellTox Green Cytotoxicity Assay to monitor cytotoxicity in HepG2 cells - 8 hour (AID 1224890); also: nearly all actives have a fitted effect of over 45% in size; also: potency is read from the fitted curve at half-maximal effect
Outline: as §2

[17] = qHTS assay to identify small molecule phospholipidosis (PLD) inducers (AID 1259344; active = well fitted curve in the direction sought with a large enough effect; an effect the other way counts as inactive or inconclusive; also: potency is read from the fitted curve at half-maximal effect)
Outline: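 HepG2 cells on collagen I, attached 4 h at 37 C, were co-treated with compound and LipidTOX Red dye for 24 h at 37 C, then fixed with paraformaldehyde plus Hoechst 33342 and imaged by high-content microscopy for phospholipid accumulation.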

[18] = qHTS assay to identify small molecule HDAC inhibitors (AID 1259364); also: nearly all actives have a fitted effect of over 45% in size; also: potency is read from the fitted curve at half-maximal effect; as to activity change, negative = inhibition: top concentration of the series differs between compounds
Outline: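 Endogenous HDAC class I/II activity was measured in wild-type HCT-116 cells by HDAC-Glo luminescence after 2 h compound treatment.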

[19] = target: Androgen receptor (Homo sapiens) (UniProt P10275); assay: qHTS assay to identify small molecule antagonists of the androgen receptor (AR) signaling pathway using the MDA cell line in the presence of 0.5 nM R1881 (AID 1259243); also: nearly all actives have a fitted effect of over 50% in size; also: potency is read from the fitted curve at half-maximal effect
Outline: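 Inhibition of R1881 (0.5 nM final) induced reporter signal was measured in human MDA-kb2 cells; note the MMTV promoter also responds to GR. Exposure lasted 16 hr at 37C.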
% is scaled to controls: 0 for no effect and ±100 for the full control effect.

Estrogen receptor (Homo sapiens), sequence (P03372 whole entry, looked up): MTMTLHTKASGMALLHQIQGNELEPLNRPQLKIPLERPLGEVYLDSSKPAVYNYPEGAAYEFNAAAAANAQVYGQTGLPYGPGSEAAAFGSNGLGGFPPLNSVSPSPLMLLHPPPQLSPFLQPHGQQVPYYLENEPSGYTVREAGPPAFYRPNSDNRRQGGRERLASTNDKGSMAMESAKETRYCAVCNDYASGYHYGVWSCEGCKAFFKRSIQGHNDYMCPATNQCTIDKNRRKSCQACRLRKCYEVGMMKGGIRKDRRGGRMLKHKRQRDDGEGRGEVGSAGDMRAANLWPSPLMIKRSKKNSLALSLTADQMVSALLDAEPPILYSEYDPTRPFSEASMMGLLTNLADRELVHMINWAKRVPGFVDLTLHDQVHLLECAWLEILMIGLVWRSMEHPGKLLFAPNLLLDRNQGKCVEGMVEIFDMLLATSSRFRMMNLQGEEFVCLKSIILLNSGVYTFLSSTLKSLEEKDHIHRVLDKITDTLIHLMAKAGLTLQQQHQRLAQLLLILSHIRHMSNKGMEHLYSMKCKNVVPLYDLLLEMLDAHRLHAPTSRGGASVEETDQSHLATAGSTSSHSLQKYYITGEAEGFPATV
Androgen receptor (Homo sapiens), sequence (P10275 whole entry, looked up): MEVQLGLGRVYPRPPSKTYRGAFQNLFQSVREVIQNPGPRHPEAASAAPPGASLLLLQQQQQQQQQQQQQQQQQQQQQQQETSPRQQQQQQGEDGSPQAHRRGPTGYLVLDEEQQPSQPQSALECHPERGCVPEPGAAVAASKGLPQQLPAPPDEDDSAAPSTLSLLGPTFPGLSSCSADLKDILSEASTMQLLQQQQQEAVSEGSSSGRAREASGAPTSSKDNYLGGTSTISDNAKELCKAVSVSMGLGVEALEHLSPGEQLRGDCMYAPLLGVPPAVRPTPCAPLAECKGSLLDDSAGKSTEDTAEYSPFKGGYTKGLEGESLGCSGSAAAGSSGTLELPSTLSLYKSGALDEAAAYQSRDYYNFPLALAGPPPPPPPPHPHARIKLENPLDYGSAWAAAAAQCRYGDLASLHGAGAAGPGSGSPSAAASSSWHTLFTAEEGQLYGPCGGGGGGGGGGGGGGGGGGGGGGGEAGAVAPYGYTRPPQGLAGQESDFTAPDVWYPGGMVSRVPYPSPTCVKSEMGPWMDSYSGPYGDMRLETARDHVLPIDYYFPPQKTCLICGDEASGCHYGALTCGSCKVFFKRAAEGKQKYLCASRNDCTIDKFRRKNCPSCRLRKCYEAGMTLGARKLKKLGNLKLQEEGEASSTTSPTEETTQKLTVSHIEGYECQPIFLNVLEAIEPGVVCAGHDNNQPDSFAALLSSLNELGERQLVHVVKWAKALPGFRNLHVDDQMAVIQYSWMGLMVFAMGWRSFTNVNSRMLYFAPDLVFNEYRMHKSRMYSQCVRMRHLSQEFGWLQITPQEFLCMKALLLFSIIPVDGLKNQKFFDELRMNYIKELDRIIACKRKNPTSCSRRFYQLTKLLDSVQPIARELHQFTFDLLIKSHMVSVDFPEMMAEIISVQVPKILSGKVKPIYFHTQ

CCCN(CCC)C(=O)C(CCC(=O)OCCCN1CCN(CCOC(=O)Cc2c(C)n(C(=O)c3ccc(Cl)cc3)c3ccc(OC)cc23)CC1)NC(=O)c1ccccc1 (stereo unspecified)
inactive: Potency [1] | Potency [2] | Potency [4] | Potency [6] | Potency [7] | Potency [9] | Potency [10] | Potency [11] | Potency [14]
active: Potency [3] 23.9 µM | Potency [5] 23.9 µM | Potency [8] 13.3 µM | Potency [12] 11.9 µM | Potency [13] 10.6 µM

O=C(Nc1cccc(C(F)(F)F)c1)c1cc(Br)cc(Br)c1O
active: Potency [3] 17.4 µM | Potency [15] 4.9 µM | Potency [10] 4.86 µM | Potency [18] 3.86 µM
inactive: Potency [1] | Potency [2] | Potency [4] | Potency [5] | Potency [6] | Potency [16] | Potency [8] | Potency [17] | Potency [11] | Potency [12] | Potency [14]

CN(C)c1ccc(C2(c3ccc(N(C)C)cc3)OC(=O)c3cc(N(C)C)ccc32)cc1
inactive: Potency [1] | Potency [2] | Potency [3] | Potency [4] | Potency [15] | Potency [5] | Potency [6] | Potency [7] | Potency [16] | Potency [8] | Potency [9] | Potency [19] | Potency [11] | Potency [13] | Potency [14]

CNCc1cc(F)ccc1Oc1ccc(Cl)c(Cl)c1
active: Potency [1] 49 µM | Potency [3] 49 µM | Potency [15] 38.9 µM | Potency [10] 54.5 µM
inactive: Potency [2] | Potency [4] | Potency [8] | Potency [18] | Potency [11]

CCCC1O[C@@H]2C[C@H]3[C@@H]4CCC5=CC(=O)C=C[C@]5(C)[C@H]4[C@@H](O)C[C@]3(C)[C@]2(C(=O)CO)O1 (stereo partly specified)
active: Potency [7] 7.77 µM and 7.76 µM | Potency [13] 38.6 µM
inactive: Potency [1] | Potency [2] | Potency [3] | Potency [4] | Potency [6] | Potency [16] | Potency [8] | Potency [17] | Potency [18] | Potency [11]

CCN1/C(=C/C=C/c2sc3ccccc3[n+]2CC)Sc2ccccc21
active: Potency [1] 10.4 µM | Potency [3] 1.17 µM | Potency [15] 1.17 µM | Potency [8] 2.31 µM | Potency [9] 0.82 µM | Potency [10] 0.58 µM | Potency [17] 22.4 µM | Potency [12] 4.61 µM | Potency [13] 5.17 µM
inactive: cytotoxicity [2] -4.71% [at 15.8 µM] | cytotoxicity increase [4] -9.76% [at 15.8 µM] | activity change, negative = cytotoxicity [5] -21.6% [at 15.8 µM] | activity change [6] -3.87% [at 15.8 µM, active compounds read high] | activity change, negative = cytotoxicity [7] -13.2% [at 15.8 µM] | cytotoxicity increase [16] -7.07% [at 15.8 µM] | activity change, negative = inhibition [18] -19.9% [at 19 µM] | activity change, negative = cytotoxicity [11] -13.9% [at 19 µM] | activity change [14] -1.72% [at 18.9 µM, active compounds read high]

CCCCCCCCCCCCCCCCCC[N+](C)(C)C
inactive: Potency [2] | Potency [7] | Potency [8] | Potency [18] | Potency [14]
active: Potency [1] 21.9 µM | Potency [3] 49.1 µM | Potency [4] 39 µM | Potency [15] 19.6 µM | Potency [5] 49.1 µM | Potency [6] 49.1 µM | Potency [19] 27.4 µM | Potency [10] 54.6 µM | Potency [12] 68.8 µM

CCCC(=O)OC[C@@H](OC(=O)CCC)[C@@H](OC(=O)CCC)[C@H](Cn1c2nc(=O)[nH]c(=O)c-2nc2cc(C)c(C)cc21)OC(=O)CCC
active: Potency [1] 21.3 µM | Potency [2] 16.9 µM | Potency [3] 19 µM | Potency [4] 21.3 µM | Potency [6] 21.3 µM | Potency [16] 19 µM | Potency [19] 16.8 µM
inactive: Potency [7] | Potency [9] | Potency [17] | Potency [11] | Potency [14]

O=c1[nH]cnc2nc[nH]c12
inactive: Potency [1] | Potency [2] | Potency [3] | Potency [4] | Potency [5] | Potency [6] | Potency [7] | Potency [16] | Potency [8] | Potency [9] | Potency [17] | Potency [18] | Potency [11] | Potency [12] | Potency [13] | Potency [14]

Cc1onc(-c2c(Cl)cccc2Cl)c1C(=O)N[C@@H]1C(=O)N2[C@@H]1SC(C)(C)[C@@H]2C(=O)O
inactive: Potency [1] | Potency [2] | Potency [3] | Potency [4] | Potency [15] | Potency [5] | Potency [6] | Potency [7] | Potency [16] | Potency [8] | Potency [9] | Potency [19] | Potency [17] | Potency [18] | Potency [11] | Potency [13]
